Only some compounds are listed: those with a hit (about 6% of all), similar ones and a draw of the others.
Tau fluor cs: Counterscreen qHTS for Inhibitors of Tau Fibril Formation, Fluorescence Polarization | tau K18 P301L Alexa594 fluorescence, heparin fibrillization | Potency, µM (series often up to 57.7 µM) | 280,000 compounds, 0.93% hits | AID 1463, 2008; note: nearly all actives have a fitted effect of over 55% in size
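Human K18 P301L tau (15 uM unlabeled plus 0.24 uM Alexa 594-labeled, final) in 100 mM sodium acetate pH 7 was mixed with compound and 20 uM heparin and incubated 6 hr at 37 C.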
Tau ThT inhib: qHTS for Inhibitors of Tau Fibril Formation, Thioflavin T Binding; Microtubule-associated protein tau (Homo sapiens), P10636; recombinant tau K18 P301L, heparin-induced fibrillization, ThT fluorescence; Potency, µM (highest dose often 57.4 µM), actives largely listed as inhibitors; 270,000 compounds, 2.1% hits; note: nearly all actives have a fitted effect of over 55% in size
Target sequence (P10636 561-689 P618L limits assumed): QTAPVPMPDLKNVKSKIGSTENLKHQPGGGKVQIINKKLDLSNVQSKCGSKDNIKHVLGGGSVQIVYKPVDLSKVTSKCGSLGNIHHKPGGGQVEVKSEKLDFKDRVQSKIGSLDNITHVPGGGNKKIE
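Using a mix of unlabeled (15 uM) and Alexa 594-labeled (0.24 uM) tau K18 P301L, heparin-triggered fibrillization over 6 hr at 37 C was scored by ThT fluorescence.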
Tau FP inhib: qHTS for Inhibitors of Tau Fibril Formation, Fluorescence Polarization; Microtubule-associated protein tau (Homo sapiens), P10636; 280,000 compounds, 0.39% hits; K18 P301L tau heparin fibrillization, Alexa594 FP, 6 h; Potency, µM (highest dose often 57.7 µM), most hits filed as inhibitors; note: nearly all actives have a fitted effect of over 55% in size
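FP of Alexa 594-tau after heparin (20 uM) induction. Substrate: human K18 P301L, 15 uM unlabeled, 0.24 uM labeled. Buffer 100 mM sodium acetate pH 7. 6 hr, 37 C.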
PLK1 PBD block: qHTS for Inhibitors of PLK1-PDB (polo-like kinase 1 - polo-box domain): Primary Screen. Serine/threonine-protein kinase PLK1 (Homo sapiens), P53350. Plk1 PBD binding of FITC phosphopeptide, fluorescence polarization. Potency, µM, usual class: inhibitors. 360,000 compounds, 2.8% hits. AID 720504, 2013; note: series mostly up to about 57 µM; nearly all actives have a fitted effect of over 65% in size
Sfp inh: qHTS Assay for Inhibitors of Bacillus subtilis Sfp phosphopantetheinyl transferase (PPTase); 4'-phosphopantetheinyl transferase ffp (Bacillus subtilis), Q9F4F7; Biochemical Sfp PPTase activity, qHTS; Potency, µM, actives largely listed as inhibitors; 310,000 compounds, 3.5% hits;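 note: the enzyme is Sfp with the accession as filed and its product quenches rhodamine fluorescence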
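With Hepes-Na pH 7.6 buffer containing 10 mM MgCl2, Sfp (15 nM) modified BHQ-2-YbbR (12.5 uM) using rhodamine-CoA (5 uM). Two reads 30 minutes apart at 525/598 nm yielded each well's rate.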
VDR inhibitor: Inhibitors of the vitamin D receptor (VDR): qHTS | Vitamin D3 receptor (Homo sapiens), P11473 | VDR-SRC2-3 peptide fluorescence polarization, 2 h | Potency, µM, actives largely listed as inhibitors | 400,000 compounds, 0.93% hits | AID 504847, 2011
Target sequence (P11473 whole entry, looked up): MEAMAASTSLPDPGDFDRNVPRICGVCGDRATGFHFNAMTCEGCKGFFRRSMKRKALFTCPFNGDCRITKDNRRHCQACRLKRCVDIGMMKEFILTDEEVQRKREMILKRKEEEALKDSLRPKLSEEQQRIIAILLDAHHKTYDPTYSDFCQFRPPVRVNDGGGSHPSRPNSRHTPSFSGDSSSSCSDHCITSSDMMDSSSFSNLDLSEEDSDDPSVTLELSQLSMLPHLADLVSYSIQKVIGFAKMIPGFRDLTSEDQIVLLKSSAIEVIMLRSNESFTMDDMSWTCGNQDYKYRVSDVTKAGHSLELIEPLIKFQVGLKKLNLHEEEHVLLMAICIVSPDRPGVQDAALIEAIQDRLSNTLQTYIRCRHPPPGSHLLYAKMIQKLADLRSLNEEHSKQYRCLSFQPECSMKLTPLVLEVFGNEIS
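FP read-out; VDR + SRC2-3 coactivator peptide; 23 nl compound by pintool; 2 h RT incubation; reagents held at 4 deg C, protected from light.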
USP1-UAF1 confirm: Inhibitors of USP1/UAF1: Hit Validation in Primary Assay. 50 compounds, 50% hits. shares compounds with VDR inhibitor. Ub-Rhodamine cleavage, fluorescence kinetic read. AID 540327, 2011. Potency, µM (highest dose often 114 µM), hits mostly inhibitors
VDR confirm: qHTS for Inhibitors of the vitamin D receptor (VDR): Hit Validation in Primary Screen. shares compounds with VDR inhibitor. VDR-coactivator inhibition assay, qHTS confirmation. Potency, µM, actives largely listed as inhibitors. 840 compounds, 89% hits
VDR FP: qHTS for Inhibitors of the vitamin D receptor (VDR): Hit Validation using a Fluorescein Assay; Potency, µM (highest dose often 57.1 µM), usual class: inhibitors; VDR-coactivator binding, fluorescein fluorescence polarization; 840 compounds, 48% hits; shares compounds with VDR inhibitor
VDR bla: qHTS for Inhibitors of the vitamin D receptor (VDR): Hit Validation using a Beta-Lactamase Assay | shares compounds with VDR inhibitor | VDR beta-lactamase reporter cells, FRET ratio; cells co-treated with VDR agonist LG190178 | Potency, µM (series often up to 46.1 µM), actives largely listed as inhibitors | 840 compounds, 23% hits
VDR viability: qHTS for Inhibitors of the vitamin D receptor (VDR): Hit Validation using a Cytotoxicity Assay. shares compounds with VDR inhibitor. Potency, µM (titrated, usually from 48.3 µM), actives largely listed as cytotoxic. cytotoxicity counter-screen, cell viability, qHTS. 840 compounds, 18% hits; note: nearly all actives have a fitted effect of over 75% in size
TbPYK confirm: qHTS of Trypanosoma Brucei Inhibitors: Confirmatory Assay for Cherry-picked Compounds. shares compounds with PLK1 PBD block. recombinant TbPYK, Kinase-Glo ATP luminescence. Potency, µM (doses to about 76.9 µM), usual class: inhibitors. 890 compounds, 67% hits. AID 720569, 2013; note: nearly all actives have a fitted effect of over 70% in size
TbPYK orthogonal: qHTS of Trypanosoma Brucei Inhibitors: Orthogonal Assay for Cherry-picked Compounds; shares compounds with PLK1 PBD block; recombinant TbPYK, ADP-Glo luminescence, 60 min; Potency, µM (top dose mostly 76.9 µM), most hits filed as inhibitors; 890 compounds, 62% hits; note: nearly all actives have a fitted effect of over 75% in size
Large screens that a line does not name were inactive (follow-up assays come after a bar, where shown); [ ] = remark or other dose. Calls come from the whole dose curve; as a rule, active = well fitted curve in the direction sought with a large enough effect; inconclusive = small, poorly fitted or top-dose-only effect, or another doubt; inactive = no such curve, though single readings can be large; an effect the other way counts as inactive or inconclusive.

CN1C(=O)NC(=O)/C(=C\C=C\c2ccccc2[N+](=O)[O-])C1=O	Tau ThT inhib 25µM, Tau FP inhib inconclusive, PLK1 PBD block 1.2µM, Sfp inh 18µM, VDR inhibitor 11µM | VDR confirm 4.2 | VDR FP inconclusive | VDR bla inconclusive | VDR viability inactive | TbPYK confirm 16µM | TbPYK orthogonal 32µM
CC1COC2=C1C(=O)C(=O)c1c2ccc2c1CCCC2(C)C (stereo not drawn)	Tau fluor cs inconclusive, Tau ThT inhib 12.6µM, Tau FP inhib inconclusive, Sfp inh inconclusive, VDR inhibitor 7.08µM (no result: PLK1 PBD block) | VDR confirm inconclusive | VDR FP 14.1µM | VDR bla inactive | VDR viability inactive
COc1cc(/C=C2\C(=O)NC(=O)N(c3ccccc3)C2=O)c([N+](=O)[O-])cc1OC	Tau ThT inhib inconclusive, PLK1 PBD block 12µM, Sfp inh 40µM, VDR inhibitor 45µM | VDR confirm 27 | VDR FP 20µM | VDR bla inactive | VDR viability inactive | TbPYK confirm 16µM | TbPYK orthogonal 35µM
O=c1oc(Cl)c(Cl)c2ccccc12	Tau ThT inhib 11µM, Tau FP inhib inconclusive, PLK1 PBD block 0.34µM, Sfp inh 35µM, VDR inhibitor 25µM | USP1-UAF1 confirm 7.4µM | VDR confirm 5 | VDR FP inconclusive | VDR bla inconclusive | VDR viability 17µM
CCC(C)C(=O)OC1C[C@@]2(C)C(c3ccoc3)OC(=O)CC23OC2(C)OC34C(OC(=O)C(C)C)[C@]3(O)C(OC(=O)C5(C)OC5C)[C@]5(C)CC3(O)[C@](C)(C5CC(=O)OC)C14O2 (stereo partly drawn)	none (no result: PLK1 PBD block)
C[C@H]1COC2=C1C(=O)C(=O)c1c2ccc2c1CCCC2(C)C	Tau ThT inhib 12.6µM, Tau FP inhib inconclusive, PLK1 PBD block 26.7µM, VDR inhibitor 11.2µM | VDR confirm 20 | VDR FP 25.1µM | VDR bla inactive | VDR viability inactive
O=C1NC(=S)NC(=O)C1=Cc1ccc(OCC(=O)N2CCCC2)cc1	PLK1 PBD block 15µM, Sfp inh 20µM, VDR inhibitor 44.7µM (no result: Tau fluor cs, Tau ThT inhib, Tau FP inhib) | VDR confirm 13.4 | VDR FP 14.1µM | VDR bla inactive | VDR viability inactive
N=C(N)c1ccc(CS(=O)(=O)F)cc1	none (no result: Tau fluor cs, Tau ThT inhib, Tau FP inhib, PLK1 PBD block, Sfp inh)
C=CCN1C(=O)/C(=C/c2ccc(Br)s2)C(=O)NC1=S	PLK1 PBD block 1.3µM, Sfp inh 40µM, VDR inhibitor 20µM (no result: Tau fluor cs, Tau ThT inhib, Tau FP inhib) | VDR confirm 4.2 | VDR FP inactive | VDR bla inconclusive | VDR viability inactive
CCOC(=O)c1c(NS(=O)(=O)c2ccccc2)n(CCCOC)c2nc3ccccc3nc12	Tau ThT inhib inconclusive, Tau FP inhib inconclusive, VDR inhibitor inconclusive | VDR confirm 2.51 | VDR FP 2.24µM | VDR bla inactive | VDR viability inactive
CCCCn1c(O)c(C(CC)=NCc2ccc3c(c2)OCO3)c(=O)[nH]c1=O	Tau ThT inhib inconclusive
CCC(C(N)=O)N1CCCC1=O (stereo not drawn)	none (no result: Tau fluor cs, Tau ThT inhib, Tau FP inhib, PLK1 PBD block)
CCOC(=O)c1c(N)n(CCCOC(=O)c2ccco2)c2nc3ccccc3nc12	none
COc1cc([C@@H]2c3cc4c(cc3C[C@H]3COC(=O)[C@@H]32)OCO4)cc(OC)c1O	none (no result: Tau fluor cs, Tau ThT inhib, Tau FP inhib, PLK1 PBD block, Sfp inh)
O=C(/C=C/c1ccc2c(c1)OCO2)c1c(O)n(CCC2=CCCCC2)c(=O)[nH]c1=O	Tau ThT inhib inconclusive, PLK1 PBD block inconclusive, VDR inhibitor inconclusive | VDR confirm 5.6 | VDR FP inconclusive | VDR bla 21µM | VDR viability inactive
CN(C)c1ccc(C(=O)c2ccc(N(C)C)cc2)cc1	Tau ThT inhib inconclusive
O=C1C(=O)c2ccccc2-c2ccccc21	Tau ThT inhib 3.2µM, Tau FP inhib inconclusive, VDR inhibitor 10µM | VDR confirm 6 | VDR FP 3.2µM | VDR bla 3.7µM | VDR viability 1.8µM
O=C1NC(=O)N(Cc2ccc(F)cc2)C(=O)/C1=C/c1cccs1	Tau ThT inhib inconclusive, Tau FP inhib inconclusive, PLK1 PBD block 0.752µM, Sfp inh 44.7µM, VDR inhibitor 50.1µM | VDR confirm 11.9 | VDR FP inconclusive | VDR bla inactive | VDR viability inactive
O=C(Nc1ccc(OC(F)(F)F)cc1)C1CCN(S(=O)(=O)c2cccs2)CC1	Tau FP inhib inconclusive (no result: PLK1 PBD block, Sfp inh)
CC1=C2CCC3C4CCC(=O)[C@@]4(C)CCC3[C@]2(C)CCC1=O (stereo partly drawn)	none (no result: PLK1 PBD block)
COC(=O)NC/C=C\c1nc(CC/C=C\C(=O)O[C@H]2C[C@H]3CC(=O)O[C@@H](/C=C\CC(C)C)C[C@@H]4CC[C@H](C)[C@H](C[C@@H](OC)C[C@H](C2)O3)O4)co1	none (no result: PLK1 PBD block, VDR inhibitor)

Bioassay records: PubChem, National Center for Advancing Translational Sciences (NCATS)
